# Results: PubChem BioAssay (EPA / NIEHS)
# Records with an inconclusive call do not appear. Activity calls are given as the source filed them. How the source made its calls, unless noted: active means hit-call score of the fitted dose curve at least 0.9, where 1 is the maximum; inactive means score below 0.9.
# Experiments:
# [1] = ATG_NFI_CIS: Attagene CIS-FACTORIAL HepG2 Assay for human Nuclear Factor I (NFI) (AID 2282989); conditions: HepG2 cis-regulatory reporter, NFI response element transcription; actives raise or lower the signal
# Summary of the method: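 Transfected HepG2 liver cells, exposed 24 h, supplied total RNA for oligo(dT) reverse transcription and reporter-specific PCR. Labelled, HpaI-cut fragments were sized by capillary electrophoresis; DMSO set the baseline for bidirectional fitting.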
# [2] = target: Myc proto-oncogene protein (Homo sapiens) (UniProt P01106); test: ATG_Myc_CIS: Attagene CIS-FACTORIAL HepG2 Assay for human Myelocytomatosis (Myc) Proto-Oncogene Transcription Factor (AID 2282990); conditions: HepG2, Attagene cis-reporter transcription factor activity; actives raise or lower the signal
# Summary of the method: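 HepG2, transient MRTU transfection (cis promoters, endogenous TFs); 24 h dosing; TriZol RNA → oligo(dT) RT → PCR → 6-FAM primer extension → HpaI cut → CE. Bidirectional fit vs DMSO.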
# [3] = ATG_NF_kB_CIS: Attagene CIS-FACTORIAL HepG2 Assay for human Nuclear Factor Kappa B (NF-kB) (AID 2282991); conditions: HepG2 Attagene cis-factorial NF-kB reporter mRNA; actives raise or lower the signal
# Summary of the method: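 Fluorescence of labelled RT-PCR products separated by capillary electrophoresis gives reporter mRNA levels from transfected HepG2 cells exposed 24 h; values are fitted in both directions relative to DMSO.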
# [4] = ATG_NRF2_ARE_CIS: Attagene CIS-FACTORIAL HepG2 Assay for human Nuclear Factor Erythroid 2 Related Factor 2 (NFR2) response to Antioxidant Response Elements (ARE) (AID 2282992); conditions: HepG2 Attagene ARE/NRF2 reporter, transcription factor activity; actives raise or lower the signal
# Summary of the method: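 Cis-factorial assay: transfected HepG2 reporter library, 24 h dosing, mRNA readout via RT-PCR/CE; DMSO-referenced bidirectional analysis.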
# [5] = ATG_Oct_MLP_CIS: Attagene CIS-FACTORIAL HepG2 Assay for human Octamer-Binding Transcription Factor (Oct) (AID 2282993); conditions: HepG2 Attagene cis-factorial Oct reporter, mRNA; actives raise or lower the signal
# Summary of the method: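 Using HepG2 cells bearing transfected cis-reporter constructs, mRNA induction was read after 24 h by fluorescent RT-PCR and capillary electrophoresis, with DMSO defining baseline for gain- or loss-of-signal fits.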
# [6] = target: Cellular tumor antigen p53 (Homo sapiens) (UniProt P04637); test: ATG_p53_CIS: Attagene CIS-FACTORIAL HepG2 Assay for human p53 Transcription Factor (AID 2282994); conditions: HepG2 p53 cis-element reporter, Attagene mRNA; actives raise or lower the signal
# Summary of the method: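 Using HepG2 hepatoma cells carrying cis-acting multiplexed reporters, mRNA induction is detected after a 24 h exposure. Gain- and loss-of-signal responses are fitted relative to DMSO-treated cells.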
# [7] = BSK_3C_TissueFactor: BioMAP Diversity Plus: 3C Assay for Tissue Factor Biomarker Activity (AID 2282997); conditions: BioMAP 3C HUVEC, tissue factor biomarker readout; actives raise or lower the signal
# Summary of the method: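 Primary human umbilical vein endothelial cells in the 3C system were exposed to test chemical for 24 h, then Tissue Factor measured by ELISA. Activity was fitted bidirectionally against DMSO as negative control and baseline.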
# [8] = BSK_3C_uPAR: BioMAP Diversity Plus: 3C Assay for Urokinase-type plasminogen activator receptor (uPAR) Biomarker Activity (AID 2282998); conditions: BioMAP 3C HUVEC, uPAR biomarker ELISA; actives raise or lower the signal
# Summary of the method: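 In this endothelial cell-based assay, human umbilical vein primary cells were treated with chemicals and harvested at 24 h. uPAR was quantified using ELISA, with gains or losses fitted relative to DMSO controls.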
# [9] = BSK_3C_VCAM1: BioMAP Diversity Plus: 3C Assay for Vascular cell adhesion molecule 1 (VCAM1) Biomarker Activity (AID 2282999); conditions: BioMAP 3C HUVEC, VCAM1 ELISA, cytokine-stimulated; actives raise or lower the signal
# Summary of the method: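 Endothelial cells from human umbilical vein are treated with test chemical. At 24 h, VCAM-1 is measured by ELISA, and responses in either direction are fitted relative to DMSO.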
# [10] = BSK_4H_Eotaxin3: BioMAP Diversity Plus: 4H Assay for Eotaxin 3 Biomarker Activity (AID 2283000); conditions: primary human endothelial cells (HUVEC); actives raise or lower the signal;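 further: CCL26 protein level quantified by ELISA in parallel with SRB cytotoxicity check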
# Summary of the method: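 HUVEC, 24 h post-dose, ELISA for Eotaxin-3/CCL26. Gain or loss of signal fitted bidirectionally vs DMSO baseline.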
# [11] = target: human Peroxisome Proliferator-activated Receptor alpha (PPARa), PPARA (gene 5465) (UniProt Q07869); test: ATG_PPARa_TRANS: Attagene TRANS-FACTORIAL HepG2 Assay for human Peroxisome Proliferator-activated Receptor alpha (PPARa) (AID 2283001; active means hit-call score of the fitted dose curve at least 0.9, where 1 is the maximum)
# Summary of the method: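 Reporter transcripts from GAL4-UAS units in transfected HepG2 were quantified 24 h after dosing. Detection used reverse transcription, PCR, fluorescent primer extension and capillary electrophoresis, with DMSO as baseline.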
# [12] = target: human Peroxisome Proliferator-activated Receptor delta (PPARd), PPARD (gene 5467) (UniProt Q03181); test: ATG_PPARd_TRANS: Attagene TRANS-FACTORIAL HepG2 Assay for human Peroxisome Proliferator-activated Receptor delta (PPARd) (AID 2283002; active means hit-call score of the fitted dose curve at least 0.9, where 1 is the maximum)
# Summary of the method: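 Transient HepG2 transfection (multiple GAL4-UAS RTUs, chimeric receptor-Gal4); 24 h dosing; total RNA → oligo(dT) RT → PCR → 6-FAM primer extension → HpaI cut → CE. Positive direction vs DMSO.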
# [13] = read-out: Intercellular Adhesion Molecule 1 (ICAM1), ICAM1 (gene 3383); test: BSK_3C_ICAM1: BioMAP Diversity Plus: 3C Assay for Intercellular Adhesion Molecule 1 (ICAM1) Biomarker Activity (AID 2283003); conditions: primary human endothelial cells (HUVEC); actives raise or lower the signal
# Summary of the method: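 Human vascular endothelial primary cells, 3C conditions, 24 h treatment. ICAM-1 by ELISA.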
# [14] = BSK_3C_Proliferation: Cell Proliferation Assessment in the BioMAP Diversity Plus: 3C Assay (AID 2283006); conditions: primary human endothelial cells (HUVEC);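 on AC50: potency may reflect either rise or fall in cell number versus DMSO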
# Summary of the method: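 Proliferation of human vascular endothelial primary cells after 48 h dosing, quantified as SRB-stained protein at 560 nm relative to DMSO.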
# [15] = target: Nuclear receptor subfamily 1 group I member 2 (Homo sapiens) (UniProt O75469); test: ATG_PXR_TRANS: Attagene TRANS-FACTORIAL HepG2 Assay for human Pregnane X Receptor (PXR) (AID 2283008; active means hit-call score of the fitted dose curve at least 0.9, where 1 is the maximum)
# Summary of the method: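 Fluorescence intensity of FAM-labelled, HpaI-digested reporter amplicons, separated by capillary electrophoresis, quantifies induction. HepG2 cells with PXR-Gal4 trans-reporter system were exposed 24 h; DMSO defines baseline.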
# [16] = target: Peroxisome proliferator-activated receptor gamma (Homo sapiens) (UniProt P37231); test: ATG_PPARg_TRANS: Attagene TRANS-FACTORIAL HepG2 Assay for human Peroxisome Proliferator-activated Receptor-gamma (PPARg) (AID 2283007; active means hit-call score of the fitted dose curve at least 0.9, where 1 is the maximum)
# Summary of the method: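 Twenty-four hours after chemical dosing of transiently transfected HepG2 cells, isolated RNA was converted to cDNA, reporter sequences amplified and 6-FAM-labelled, then HpaI-digested and analysed by capillary electrophoresis. Signal increase against DMSO was fitted.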
# [17] = target: human RAR-related Orphan Receptor beta (RORb), RORB (gene 6096) (UniProt Q92753); test: ATG_RORb_TRANS: Attagene TRANS-FACTORIAL HepG2 Assay for human RAR-related Orphan Receptor beta (RORb) (AID 2283010; active means hit-call score of the fitted dose curve at least 0.9, where 1 is the maximum)
# Summary of the method: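 In this TRANS-format test, human HepG2 cells express chimeric NR-Gal4 fusion proteins driving GAL4-UAS reporters. After 24 h dosing, reporter transcripts are measured by fluorescent RT-PCR/capillary electrophoresis, with DMSO as negative control.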
# Chain of Cellular tumor antigen p53 (Homo sapiens) (P04637 whole entry, looked up): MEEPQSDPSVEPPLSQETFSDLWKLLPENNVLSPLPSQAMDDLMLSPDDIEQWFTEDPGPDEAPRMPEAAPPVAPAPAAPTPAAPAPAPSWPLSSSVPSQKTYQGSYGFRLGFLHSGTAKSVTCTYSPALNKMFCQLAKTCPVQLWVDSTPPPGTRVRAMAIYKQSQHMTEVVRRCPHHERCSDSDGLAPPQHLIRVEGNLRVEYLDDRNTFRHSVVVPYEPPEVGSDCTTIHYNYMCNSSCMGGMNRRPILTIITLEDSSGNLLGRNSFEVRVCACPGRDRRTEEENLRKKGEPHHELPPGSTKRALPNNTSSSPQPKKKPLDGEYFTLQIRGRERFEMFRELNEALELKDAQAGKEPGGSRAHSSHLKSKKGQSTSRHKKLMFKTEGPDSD
# Chain of Peroxisome proliferator-activated receptor gamma (Homo sapiens) (P37231 whole entry, looked up): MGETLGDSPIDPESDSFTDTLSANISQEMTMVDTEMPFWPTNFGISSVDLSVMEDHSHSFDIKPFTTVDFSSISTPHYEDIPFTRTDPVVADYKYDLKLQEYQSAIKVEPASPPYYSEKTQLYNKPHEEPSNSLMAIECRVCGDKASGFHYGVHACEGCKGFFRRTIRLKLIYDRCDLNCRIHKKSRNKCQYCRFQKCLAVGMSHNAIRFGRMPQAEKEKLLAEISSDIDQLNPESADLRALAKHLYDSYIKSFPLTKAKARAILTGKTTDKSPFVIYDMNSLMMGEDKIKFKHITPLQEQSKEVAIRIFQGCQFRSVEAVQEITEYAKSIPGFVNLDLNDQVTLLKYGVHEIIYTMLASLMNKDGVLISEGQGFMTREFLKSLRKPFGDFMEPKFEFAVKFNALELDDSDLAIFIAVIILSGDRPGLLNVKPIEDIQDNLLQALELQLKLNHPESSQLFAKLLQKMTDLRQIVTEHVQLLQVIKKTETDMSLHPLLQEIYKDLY
# Chain of Myc proto-oncogene protein (Homo sapiens) (P01106 whole entry, looked up): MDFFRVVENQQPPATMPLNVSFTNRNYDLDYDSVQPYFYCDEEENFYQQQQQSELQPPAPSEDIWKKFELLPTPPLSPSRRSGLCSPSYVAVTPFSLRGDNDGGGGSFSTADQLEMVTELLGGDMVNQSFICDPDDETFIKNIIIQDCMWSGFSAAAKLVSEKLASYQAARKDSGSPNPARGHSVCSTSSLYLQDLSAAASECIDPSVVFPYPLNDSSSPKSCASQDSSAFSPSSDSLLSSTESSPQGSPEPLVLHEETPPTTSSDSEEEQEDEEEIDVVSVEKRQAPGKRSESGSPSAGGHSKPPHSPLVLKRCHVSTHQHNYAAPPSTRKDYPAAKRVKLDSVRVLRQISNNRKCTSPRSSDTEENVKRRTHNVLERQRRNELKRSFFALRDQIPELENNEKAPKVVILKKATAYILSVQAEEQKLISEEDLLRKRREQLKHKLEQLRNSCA
# Chain of human Peroxisome Proliferator-activated Receptor delta (PPARd), PPARD (gene 5467) (Q03181 whole entry, looked up, the tested form may be a part): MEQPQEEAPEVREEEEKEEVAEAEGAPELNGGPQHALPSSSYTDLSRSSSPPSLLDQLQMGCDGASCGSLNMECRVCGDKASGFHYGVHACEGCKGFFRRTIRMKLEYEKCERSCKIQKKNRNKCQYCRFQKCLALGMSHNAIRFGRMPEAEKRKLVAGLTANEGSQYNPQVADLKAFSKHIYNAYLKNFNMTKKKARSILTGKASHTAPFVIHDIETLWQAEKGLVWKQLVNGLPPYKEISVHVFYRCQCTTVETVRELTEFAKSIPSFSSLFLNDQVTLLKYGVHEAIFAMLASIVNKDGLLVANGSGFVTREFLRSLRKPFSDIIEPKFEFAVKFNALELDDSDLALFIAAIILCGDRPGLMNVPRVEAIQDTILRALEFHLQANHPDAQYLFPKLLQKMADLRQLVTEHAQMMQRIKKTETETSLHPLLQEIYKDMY
# Chain of human RAR-related Orphan Receptor beta (RORb), RORB (gene 6096) (Q92753 whole entry, looked up, the tested form may be a part): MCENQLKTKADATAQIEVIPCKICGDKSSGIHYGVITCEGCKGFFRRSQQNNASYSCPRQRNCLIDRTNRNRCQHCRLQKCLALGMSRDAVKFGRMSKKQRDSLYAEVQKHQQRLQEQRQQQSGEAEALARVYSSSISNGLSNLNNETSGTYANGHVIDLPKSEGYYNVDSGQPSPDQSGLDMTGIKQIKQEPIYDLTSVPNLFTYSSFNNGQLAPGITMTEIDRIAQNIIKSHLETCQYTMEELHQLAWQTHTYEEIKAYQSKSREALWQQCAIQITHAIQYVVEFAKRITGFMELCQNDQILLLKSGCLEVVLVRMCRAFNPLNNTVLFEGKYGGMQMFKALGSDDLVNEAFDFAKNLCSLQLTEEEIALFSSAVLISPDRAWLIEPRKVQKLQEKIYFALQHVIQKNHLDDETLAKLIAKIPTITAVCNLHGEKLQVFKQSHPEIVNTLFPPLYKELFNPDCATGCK
# Chain of human Peroxisome Proliferator-activated Receptor alpha (PPARa), PPARA (gene 5465) (Q07869 whole entry, looked up, the tested form may be a part): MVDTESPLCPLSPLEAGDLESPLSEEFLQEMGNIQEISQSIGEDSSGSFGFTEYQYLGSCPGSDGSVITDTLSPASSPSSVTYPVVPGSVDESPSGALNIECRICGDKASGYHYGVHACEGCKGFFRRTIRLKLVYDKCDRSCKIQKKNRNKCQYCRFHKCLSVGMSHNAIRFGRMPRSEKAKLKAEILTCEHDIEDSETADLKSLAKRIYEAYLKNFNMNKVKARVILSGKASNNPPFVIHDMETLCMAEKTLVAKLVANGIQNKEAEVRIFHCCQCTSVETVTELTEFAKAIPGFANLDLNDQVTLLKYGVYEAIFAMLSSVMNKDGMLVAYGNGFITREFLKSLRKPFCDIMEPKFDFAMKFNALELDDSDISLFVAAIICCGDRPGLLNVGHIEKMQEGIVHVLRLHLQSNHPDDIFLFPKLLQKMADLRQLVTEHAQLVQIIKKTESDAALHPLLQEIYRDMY
# Chain of Nuclear receptor subfamily 1 group I member 2 (Homo sapiens) (O75469 whole entry, looked up, the tested form may be a part): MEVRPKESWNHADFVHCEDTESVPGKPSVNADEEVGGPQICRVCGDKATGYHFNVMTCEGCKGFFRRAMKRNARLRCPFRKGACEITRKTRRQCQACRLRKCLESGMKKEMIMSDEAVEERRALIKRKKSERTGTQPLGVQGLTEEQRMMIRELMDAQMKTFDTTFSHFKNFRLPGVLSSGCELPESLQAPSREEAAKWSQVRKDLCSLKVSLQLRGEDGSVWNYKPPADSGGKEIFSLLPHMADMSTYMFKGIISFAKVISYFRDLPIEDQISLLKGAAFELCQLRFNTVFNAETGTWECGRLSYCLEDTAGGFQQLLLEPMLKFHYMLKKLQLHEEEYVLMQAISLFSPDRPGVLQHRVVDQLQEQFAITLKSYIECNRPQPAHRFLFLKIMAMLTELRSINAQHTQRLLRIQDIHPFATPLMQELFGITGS
structure (smiles),measurement,setting,value
CCCCC(CC)COC(=O)/C=C\C(=O)OCC(CC)CCCC (configuration not stated),outcome,[1],inactive
same,outcome,[2],inactive
same,AC50,[3],45.6 µM (active)
same,AC50,[4],9.08 µM (active)
same,outcome,[5],inactive
same,outcome,[6],inactive
same,outcome,[7],inactive
same,outcome,[8],inactive
same,outcome,[9],inactive
same,outcome,[10],inactive
same,outcome,[11],inactive
same,outcome,[12],inactive
same,outcome,[13],inactive
same,outcome,[14],inactive
same,AC50,[15],4.17 µM (active)
CCn1c2ccccc2c2cc(N)ccc21,outcome,[1],inactive
same,outcome,[2],inactive
same,outcome,[3],inactive
same,AC50,[4],26.4 µM (active)
same,outcome,[5],inactive
same,outcome,[6],inactive
same,outcome,[7],inactive
same,AC50,[8],1.82 µM (active)
same,outcome,[9],inactive
same,outcome,[10],inactive
same,outcome,[11],inactive
same,outcome,[12],inactive
same,outcome,[13],inactive
same,AC50,[14],13.3 µM (active)
same,AC50,[15],4.67 µM (active)
CC(C)(C)c1n[nH]c(=S)n(N)c1=O,outcome,[1],inactive
same,outcome,[2],inactive
same,outcome,[3],inactive
same,outcome,[4],inactive
same,outcome,[5],inactive
same,outcome,[6],inactive
same,outcome,[11],inactive
N#Cc1ccc(CC(=NNC(=O)Nc2ccc(OC(F)(F)F)cc2)c2cccc(C(F)(F)F)c2)cc1,outcome,[1],inactive
same,outcome,[2],inactive
same,outcome,[3],inactive
same,outcome,[4],inactive
same,outcome,[5],inactive
same,outcome,[6],inactive
same,outcome,[7],inactive
same,outcome,[8],inactive
same,outcome,[9],inactive
same,outcome,[10],inactive
same,outcome,[11],inactive
same,outcome,[13],inactive
same,outcome,[14],inactive
same,AC50,[16],26.9 µM (active)
same,outcome,[15],inactive
OC1OC[C@@H](O)[C@H](O)[C@H]1O (some centres not stated),outcome,[1],inactive
same,outcome,[2],inactive
same,outcome,[3],inactive
same,outcome,[4],inactive
same,outcome,[5],inactive
same,outcome,[6],inactive
same,outcome,[7],inactive
same,outcome,[8],inactive
same,outcome,[9],inactive
same,outcome,[10],inactive
same,outcome,[11],inactive
same,outcome,[13],inactive
same,outcome,[14],inactive
same,outcome,[16],inactive
same,outcome,[17],inactive
CC(C)Oc1ccccc1O,outcome,[1],inactive
same,outcome,[2],inactive
same,outcome,[3],inactive
same,outcome,[4],inactive
same,outcome,[5],inactive
same,outcome,[6],inactive
same,outcome,[7],inactive
same,outcome,[8],inactive
same,outcome,[9],inactive
same,outcome,[10],inactive
same,outcome,[13],inactive
same,outcome,[14],inactive
same,AC50,[15],27.4 µM (active)
same,outcome,[17],inactive
O=C(O)c1snc(Cl)c1Cl,outcome,[1],inactive
same,outcome,[2],inactive
same,AC50,[3],100 µM (active)
same,AC50,[4],27.4 µM (active)
same,AC50,[5],155 µM (active)
same,outcome,[6],inactive
same,outcome,[11],inactive
same,outcome,[12],inactive
same,AC50,[16],25.3 µM (active)
same,outcome,[15],inactive
c1ccc2c(c1)c1cccc3ccc4cccc2c4c31,outcome,[1],inactive
same,outcome,[2],inactive
same,outcome,[3],inactive
same,outcome,[4],inactive
same,outcome,[5],inactive
same,outcome,[6],inactive
same,outcome,[7],inactive
same,outcome,[8],inactive
same,outcome,[9],inactive
same,outcome,[10],inactive
same,outcome,[11],inactive
same,outcome,[12],inactive
same,outcome,[13],inactive
same,outcome,[14],inactive
same,outcome,[15],inactive
same,outcome,[17],inactive
Nc1cc(N)cc(C(=O)O)c1,outcome,[1],inactive
same,outcome,[2],inactive
same,outcome,[3],inactive
same,outcome,[4],inactive
same,outcome,[5],inactive
CC(CCO)CCc1ccccc1 (configuration not stated),outcome,[1],inactive
same,outcome,[2],inactive
same,outcome,[3],inactive
same,outcome,[4],inactive
same,outcome,[5],inactive
same,outcome,[6],inactive
same,outcome,[11],inactive
same,outcome,[12],inactive
same,outcome,[16],inactive
same,AC50,[15],48.2 µM (active)
